Results from publication PMC11006913.

Key:
Experiment in all cases: PBM; 200 nM protein, PBS
Conditions in all cases: dsDNA, one strand shown
HOXB4 [1] = target: HOXB4 (Homo sapiens, UniProt P17483 148-234)
HOXA4 [2] = target: HOXA4 (Homo sapiens, UniProt Q00056 201-287, W262R)
HOXA4 [3] = target: HOXA4 (Homo sapiens, UniProt Q00056 201-287, R217L)
HOXB4 [4] = target: HOXB4 (Homo sapiens, UniProt P17483 148-234, V174I)
HOXA4 [5] = target: HOXA4 (Homo sapiens, UniProt Q00056 201-287)
HOXA4 [6] = target: HOXA4 (Homo sapiens, UniProt Q00056 201-287, W262F)
Sequence of HOXA4 (Homo sapiens, UniProt Q00056 201-287, W262F) (Q00056 201-287 W262F): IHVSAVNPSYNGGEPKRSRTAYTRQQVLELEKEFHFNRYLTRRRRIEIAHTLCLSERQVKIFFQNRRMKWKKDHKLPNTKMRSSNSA

HOXA2 [7] = target: HOXA2 (Homo sapiens, UniProt O43364 129-215, R185T)
Sequence of HOXA2 (Homo sapiens, UniProt O43364 129-215, R185T) (O43364 129-215 R185T): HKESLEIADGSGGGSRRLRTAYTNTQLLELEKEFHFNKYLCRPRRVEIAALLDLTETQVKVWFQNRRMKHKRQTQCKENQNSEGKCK

HOXA2 [8] = target: HOXA2 (Homo sapiens, UniProt O43364 129-215, R185K)
Sequence of HOXA2 (Homo sapiens, UniProt O43364 129-215, R185K) (O43364 129-215 R185K): as the sequence (O43364 129-215 R185T) above, with T57K counted along it

HOXA2 [9] = target: HOXA2 (Homo sapiens, UniProt O43364 129-215, Y150S)
Sequence of HOXA2 (Homo sapiens, UniProt O43364 129-215, Y150S) (O43364 129-215 Y150S): as the sequence (O43364 129-215 R185T) above, with Y22S, T57R counted along it

HOXA2 [10] = target: HOXA2 (Homo sapiens, UniProt O43364 129-215)
Sequence of HOXA2 (Homo sapiens, UniProt O43364 129-215) (O43364 129-215): as the sequence (O43364 129-215 R185T) above, with T57R counted along it

VAX1 [11] = target: VAX1 (Homo sapiens, UniProt Q5SQQ9 86-172)
Sequence of VAX1 (Homo sapiens, UniProt Q5SQQ9 86-172) (Q5SQQ9 86-172): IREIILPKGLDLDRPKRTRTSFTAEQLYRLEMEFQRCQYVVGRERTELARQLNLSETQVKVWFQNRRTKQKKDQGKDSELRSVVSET

VAX1 [12] = target: VAX1 (Homo sapiens, UniProt Q5SQQ9 86-172, T142I)
Sequence of VAX1 (Homo sapiens, UniProt Q5SQQ9 86-172, T142I) (Q5SQQ9 86-172 T142I): as the sequence (Q5SQQ9 86-172) above, with T57I counted along it

VAX1 [13] = target: VAX1 (Homo sapiens, UniProt Q5SQQ9 86-172, K157R)
Sequence of VAX1 (Homo sapiens, UniProt Q5SQQ9 86-172, K157R) (Q5SQQ9 86-172 K157R): as the sequence (Q5SQQ9 86-172) above, with K72R counted along it

Sequence of HOXA4 (Homo sapiens, UniProt Q00056 201-287) (Q00056 201-287): as the sequence (Q00056 201-287 W262F) above, with F62W counted along it
Sequence of HOXB4 (Homo sapiens, UniProt P17483 148-234, V174I) (P17483 148-234 V174I): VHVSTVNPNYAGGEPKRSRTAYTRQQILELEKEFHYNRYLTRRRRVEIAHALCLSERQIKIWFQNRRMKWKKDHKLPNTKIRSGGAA
Sequence of HOXB4 (Homo sapiens, UniProt P17483 148-234) (P17483 148-234): as the sequence (P17483 148-234 V174I) above, with I27V counted along it
Sequence of HOXA4 (Homo sapiens, UniProt Q00056 201-287, R217L) (Q00056 201-287 R217L): as the sequence (Q00056 201-287 W262F) above, with R17L, F62W counted along it
Sequence of HOXA4 (Homo sapiens, UniProt Q00056 201-287, W262R) (Q00056 201-287 W262R): as the sequence (Q00056 201-287 W262F) above, with F62R counted along it

Row | Sequence | binding signal (HOXB4 [1]) | binding signal (HOXA4 [2]) | binding signal (HOXA4 [3]) | binding signal (HOXB4 [4]) | binding signal (HOXA4 [5]) | binding signal (HOXA4 [6]) | binding signal (HOXA2 [7]) | binding signal (HOXA2 [8]) | binding signal (HOXA2 [9]) | binding signal (HOXA2 [10]) | binding signal (VAX1 [11]) | binding signal (VAX1 [12]) | binding signal (VAX1 [13])
1 | CGGGCTTC | 7.22 upbm affinity estimate (log intensity, higher = more binding, comparable within an allelic series) | 9.75 upbm affinity estimate (log intensity, higher = more binding, comparable within an allelic series) | 9.66 upbm affinity estimate (log intensity, higher = more binding, comparable within an allelic series) | 7.19 upbm affinity estimate (log intensity, higher = more binding, comparable within an allelic series) | 9.6 upbm affinity estimate (log intensity, higher = more binding, comparable within an allelic series) | 9.77 upbm affinity estimate (log intensity, higher = more binding, comparable within an allelic series) |  |  |  |  |  |  | 
2 | TATAATGA | 13 upbm affinity estimate (log intensity, higher = more binding, comparable within an allelic series) | 10.5 upbm affinity estimate (log intensity, higher = more binding, comparable within an allelic series) | 11.9 upbm affinity estimate (log intensity, higher = more binding, comparable within an allelic series) | 13.5 upbm affinity estimate (log intensity, higher = more binding, comparable within an allelic series) | 13.6 upbm affinity estimate (log intensity, higher = more binding, comparable within an allelic series) | 11.2 upbm affinity estimate (log intensity, higher = more binding, comparable within an allelic series) | 12 upbm affinity estimate (log intensity, higher = more binding, comparable within an allelic series) | 12.8 upbm affinity estimate (log intensity, higher = more binding, comparable within an allelic series) | 10.9 upbm affinity estimate (log intensity, higher = more binding, comparable within an allelic series) | 12.1 upbm affinity estimate (log intensity, higher = more binding, comparable within an allelic series) |  |  | 
3 | TTAATGAA | 13 upbm affinity estimate (log intensity, higher = more binding, comparable within an allelic series) | 10.7 upbm affinity estimate (log intensity, higher = more binding, comparable within an allelic series) | 12.2 upbm affinity estimate (log intensity, higher = more binding, comparable within an allelic series) | 13.7 upbm affinity estimate (log intensity, higher = more binding, comparable within an allelic series) | 13.8 upbm affinity estimate (log intensity, higher = more binding, comparable within an allelic series) | 11.8 upbm affinity estimate (log intensity, higher = more binding, comparable within an allelic series) | 12 upbm affinity estimate (log intensity, higher = more binding, comparable within an allelic series) | 12.9 upbm affinity estimate (log intensity, higher = more binding, comparable within an allelic series) | 10.8 upbm affinity estimate (log intensity, higher = more binding, comparable within an allelic series) | 12.1 upbm affinity estimate (log intensity, higher = more binding, comparable within an allelic series) | 12.7 upbm affinity estimate (log intensity, higher = more binding, comparable within an allelic series) | 12.4 upbm affinity estimate (log intensity, higher = more binding, comparable within an allelic series) | 12.4 upbm affinity estimate (log intensity, higher = more binding, comparable within an allelic series)
4 | TCCCAGGA | 7.82 upbm affinity estimate (log intensity, higher = more binding, comparable within an allelic series) |  |  | 7.66 upbm affinity estimate (log intensity, higher = more binding, comparable within an allelic series) |  |  |  |  |  |  | 7.2 upbm affinity estimate (log intensity, higher = more binding, comparable within an allelic series) | 7.36 upbm affinity estimate (log intensity, higher = more binding, comparable within an allelic series) | 7.24 upbm affinity estimate (log intensity, higher = more binding, comparable within an allelic series)
5 | CGAGGCAC | 7.73 upbm affinity estimate (log intensity, higher = more binding, comparable within an allelic series) |  |  | 7.43 upbm affinity estimate (log intensity, higher = more binding, comparable within an allelic series) |  |  |  |  |  |  |  |  | 
6 | CGCCGGGC | 7.64 upbm affinity estimate (log intensity, higher = more binding, comparable within an allelic series) | 9.72 upbm affinity estimate (log intensity, higher = more binding, comparable within an allelic series) | 9.76 upbm affinity estimate (log intensity, higher = more binding, comparable within an allelic series) | 7.67 upbm affinity estimate (log intensity, higher = more binding, comparable within an allelic series) | 9.84 upbm affinity estimate (log intensity, higher = more binding, comparable within an allelic series) | 9.99 upbm affinity estimate (log intensity, higher = more binding, comparable within an allelic series) | 7.33 upbm affinity estimate (log intensity, higher = more binding, comparable within an allelic series) | 10.2 upbm affinity estimate (log intensity, higher = more binding, comparable within an allelic series) | 10.4 upbm affinity estimate (log intensity, higher = more binding, comparable within an allelic series) | 7.24 upbm affinity estimate (log intensity, higher = more binding, comparable within an allelic series) |  |  | 
